# Compound activity deposited in PubChem by National Center for Advancing Translational Sciences (NCATS).
# RE007 growth inh – less growth of the S. pombe RE007 Vpr strain | 0.21% of 360,000 active | S. pombe RE007 Vpr strain, BacTiter-Glo ATP luminescence, 24 h | Potency, µM (top dose mostly 92.2 µM), for inactives: at the highest dose activity change, negative = less growth, usual class: inhibitors; active means well fitted falling curve with a large enough effect; inconclusive means small, poorly fitted or top-dose-only effect; inactive means no such curve, though single readings can be large or run the other way; further: potency means the concentration at half of the fitted maximal effect; on the % scale 0 is the no-effect control and ±100 the full control effect; nearly all actives have a fitted effect of over 50% in size
#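 Fission yeast strain RE007, carrying one chromosomally integrated HIV-1 vpr copy, was seeded at OD 0.01 in PMG+AL medium with 23 nL pinned compound. After 24 h at 30 °C and 99% humidity, viability was read by BacTiter-Glo luminescence.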
# Tb PYK inh – inhibitors of Trypanosoma brucei pyruvate kinase; Q57TT1; TbPYK enzyme, Kinase-Glo Plus ATP luminescence, 45 min; Potency, µM (highest dose often 76.8 µM), without a hit: at the top dose activity, negative = inhibition, most hits filed as inhibitors; 0.12% of 410,000 active; AID 624173; further: potency means the concentration at half of the fitted maximal effect; on the % scale 0 is the no-effect control and ±100 the full control effect; nearly all actives have a fitted effect of over 50% in size
#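 Quantitative HTS: titrated library compounds versus trypanosomal pyruvate kinase in TEA buffer (pH 7.2) containing KCl, MgCl2, BSA and Tween-20. Reactions were initiated with ADP, 130 uM final. Kinase-Glo Plus luminescence was read after 45 min at RT.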
# FBPA Giardia inh – blocks Giardia fructose-bisphosphate aldolase activity | purified Giardia FBPA | Potency, µM (titrated, usually from 59.6 µM), inactives show top-dose activity, negative = inhibition, most hits filed as inhibitors | 0.71% of 290,000 active; further: potency means the concentration at half of the fitted maximal effect; on the % scale 0 is the no-effect control and ±100 the full control effect; nearly all actives have a fitted effect of over 55% in size
#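 40 nM FBPA preincubated 10 min at RT with compound (up to 57.5 uM final), then substrate plus GAPDH/TPI/NAD/arsenate coupling and diaphorase/resazurin added. Fluorescence read after 20 min at RT, 525/598 nm.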
# Cycloheximide cs – affects cycloheximide protein synthesis inhibition readout, counter-screen | cell reporter, cycloheximide protein synthesis inhibition counterscreen | max response, % | 12% of 300,000 active | AID 2314; in the data active means max response mostly above about 13%, no sharp cut-off; inactive means mostly below about 14%; further: read at 38.3 µM for the half of the compounds with a filed dose; 0% is about no effect
# LmPK inh – inhibitors of Leishmania mexicana pyruvate kinase; purified LmPK, Kinase-Glo ATP luminescence, 1 h; Q27686; Potency, µM (highest dose often 57.5 µM), inactives show top-dose activity change, negative = inhibition, actives largely listed as inhibitors; 0.37% of 290,000 active; further: potency means the concentration at half of the fitted maximal effect; on the % scale 0 is the no-effect control and ±100 the full control effect
# Target sequence (Q27686 whole entry, looked up): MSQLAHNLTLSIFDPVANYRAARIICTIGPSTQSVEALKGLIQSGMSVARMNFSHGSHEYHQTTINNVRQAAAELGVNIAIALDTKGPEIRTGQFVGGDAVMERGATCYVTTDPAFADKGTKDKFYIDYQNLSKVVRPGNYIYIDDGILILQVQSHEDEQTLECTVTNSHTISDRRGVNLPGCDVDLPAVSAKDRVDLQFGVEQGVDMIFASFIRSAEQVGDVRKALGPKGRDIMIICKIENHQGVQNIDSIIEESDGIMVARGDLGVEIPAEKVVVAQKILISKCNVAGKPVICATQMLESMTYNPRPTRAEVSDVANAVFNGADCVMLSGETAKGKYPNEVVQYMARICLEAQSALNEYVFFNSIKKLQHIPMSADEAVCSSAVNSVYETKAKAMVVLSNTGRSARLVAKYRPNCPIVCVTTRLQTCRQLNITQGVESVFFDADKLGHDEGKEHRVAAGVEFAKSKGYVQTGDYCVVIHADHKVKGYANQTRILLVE
#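 Pyruvate kinase activity monitored as ATP production (luciferase luminescence). Conditions: 0.1 nM enzyme, 0.5 mM PEP, 0.1 mM ADP, 1 h, RT; normalized against uninhibited and no-enzyme wells.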
# Shiga toxin inh – Shiga toxin inhibition | 9.2% of 290,000 active | inhibition, % at 38.7 µM | Vero cells, Shiga toxin protein synthesis inhibition reporter; in the data active means inhibition mostly above about 28%, no sharp cut-off; inactive means mostly below about 43%; further: 0% is about no effect
# LmPK inh confirm – Blocks LmPK activity, confirmation assay | Potency, µM (doses to about 57.5 µM), without a hit: at the highest dose activity change, negative = inhibition, actives largely listed as inhibitors | shares compounds with LmPK inh | purified LmPK, Kinase-Glo ATP luminescence, 1 h | 40% of 150 active;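 active means compounds giving a full or partial concentration-response curve, as inhibitors or activators; inconclusive means weak, top-dose-only or unclear curve responses; inactive means no response at any tested dose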
# * = called active by the depositor; u = inconclusive; x = no result given; [ ] = dose if it differs, or a comment. This excerpt belongs to a sample that is enriched for hits. Unless noted, the call rests on the fitted dose curve; in most records, active means well fitted curve in the direction sought with a large enough effect; inconclusive means small, poorly fitted or top-dose-only effect, or another doubt; inactive means no such curve, though single readings can be large; an effect the other way counts as inactive or inconclusive.
SMILES,RE007 growth inh,Tb PYK inh,FBPA Giardia inh,Cycloheximide cs,LmPK inh,Shiga toxin inh,LmPK inh confirm
Cc1ccccc1NNC(N)=S,u,-9%,u,-2,0%,-2,x
Cc1ccnc(NC(=O)c2cccc(NC(=O)c3ccc(Cl)cc3)c2)c1,-21%,-1%,x,x,x,x,x
Cc1cc(C)cc(NC(=O)COc2cccc3c(=O)n(C)ccc23)c1,x,-1%,x,x,x,x,x
COc1cccc(NC(=O)CSc2nc3ccccc3cc2Cc2ccccc2)c1,4%,-5%,2%,8,1%,-4,3%
CN1C(=O)[C@]23CC4=CC=C[C@H](O)[C@H]4N2C(=O)[C@@]1(CO)SS3,x,x,u,-4,x,-25,x
O=C(/C=C/c1ccc2c(c1)OCO2)c1ccccn1,u,u,u,72*,5µM*,97*,21µM*
CC12C=CC(=O)C=C1CCC1C2=CCC2(C)C1CC[C@@H]2C(=O)CN1CCN(c2cc(N3CCCC3)nc(N3CCCC3)n2)CC1 (stereo not given in full),x,x,u,-2,x,20,x
C=C[C@@]1(C)CC[C@H]2C(=CC[C@@H]3[C@]2(C)CCC[C@@]3(C)C(=O)O)C1,x,x,20%,-4,x,-10,x
O=CN/C=C/c1cc(O)ccc1O,-3%,-21%,u,4,4.5µM*,10,u
CC(C)(C)c1ccc(CN(Cc2ccco2)Cc2nnnn2C2CCCC2)cc1,3%,7%,-6%,1,-5%,68,-3%
COc1ccc2cc(C(=O)NCc3ccc4c(c3)CCN4C(=O)c3ccc(C)cc3)[nH]c2c1,x,10%,x,x,x,x,x
O=C(Nc1onc2c1CCCC2)c1ccc(Cl)cc1,x,0%,x,x,x,x,x
CCc1nnc2c(NCc3ccc(F)cc3)nc3ccccc3n12,x,-2%,x,x,x,x,x
COc1ccc2c(c1)c(=O)c(C(=O)c1ccc(C)cc1)cn2Cc1ccccc1F,x,-5%,x,x,x,x,x
O=C1C(c2cc(=O)c3ccccc3[nH]2)=C(O)c2ccccc21,-21%,8.9µM*,u,42*,4µM*,137*,u
Cc1cc(N=NC(=O)c2ccccc2)ccc1O,5%,-17%,u,16,-5%,20,x
c1ccc(-c2nc(-c3ccccn3)no2)cc1,u,u,-2%,-5,3.5µM*,-15,15µM*
CCOC(=O)Cc1csc(NC(=S)NC(=O)c2ccc([N+](=O)[O-])cc2)n1,2%,-3%,u,2,7.1µM*,4,u
Cn1c(N=Nc2ccccc2)nc2ccccc21,16µM*,14µM*,-23%,40,2.2µM*,14,7.3µM*
Cc1ccccc1C(=O)Nc1cccc(NC(=O)c2ccccc2[N+](=O)[O-])c1,1%,-10%,0%,-2,4%,-4,x
Cc1cc(Cl)ccc1NC(=O)c1cc(S(=O)(=O)N2CCOCC2)cn1C,x,2%,x,x,x,x,x
COC(=O)C1(CC(C)C)C=C2C(=C(C(C)C)C(=O)C2C)CN1 (stereo not given),x,x,-10%,x,x,x,x
O=c1c2oc3ccccc3c2ncn1Cc1ccc(Br)cc1,x,0%,x,x,x,x,x
CCOC(=O)CNS(=O)(=O)c1cc(-c2nn(C)c(=O)c3ccccc23)ccc1C,11%,-10%,-12%,-2,2%,-9,7%
CC1(C)OC(C(O)(c2cc(C(F)(F)F)cc(C(F)(F)F)c2)c2cc(C(F)(F)F)cc(C(F)(F)F)c2)C(C(O)(c2cc(C(F)(F)F)cc(C(F)(F)F)c2)c2cc(C(F)(F)F)cc(C(F)(F)F)c2)O1 (stereo not given),x,x,0%[12.9 µM],x,x,x,x
SMILES,RE007 growth inh,Tb PYK inh,FBPA Giardia inh,Cycloheximide cs,LmPK inh,Shiga toxin inh,LmPK inh confirm
Cc1ccnc(NC(=O)c2ccc3c(c2)OCO3)c1,u,u,-10%,25*,14µM*,66*,16µM*
O=C(O)c1ccc(N2C(=O)c3cccc(Oc4ccc(Cl)cc4)c3C2=O)cc1,3%,3%,18%,-1,2%,1,x
Cn1cccc1C(=O)N1CCC2(CCN(Cc3ccc(C#N)cc3)CC2)CC1,x,-2%,-1%,x,x,x,x
O=C1C(=O)C(Cl)=C(Cl)C(Cl)=C1Cl,14%,u,x,x,x,x,x
COn1c(SCc2ccc(Cl)cc2)nc2ccccc2c1=O,8%,-25%,1%,-4,8%,19,2%
Cc1ccc2nc(/C(C#N)=C\c3ccc([N+](=O)[O-])o3)[nH]c2c1,u,6%,x,33,4%,16,x
CN=c1scc(-c2ccco2)n1/N=C/c1ccc(O)c(O)c1,-13%,-14%,u,4,5.6µM*,16,u
O=C(CNS(=O)(=O)c1ccccc1)Nc1ccc2c(c1)OCO2,-12%,-13%,-1%,9,2%,16,x
Cc1ccc(C)c(N2CCN(c3nc4ccccc4n4c(C)nnc34)CC2)c1,x,2%,x,x,x,x,x
O=C(Nc1ccc2c(c1)OCCO2)c1ccccn1,u,u,-3%,12*,5µM*,31,18µM*
CN(Cc1cn(C)nc1-c1cccc(Cl)c1)CC1CCCCO1 (stereo not given),4%,-3%,1%,-2,8%,-19,-2%
O=C(/C=C/Nc1ccccc1Br)c1ccccn1,-25%,u,4%,-7,5µM*,-20,21µM*
COC(=O)c1sc(NC(=O)c2ccoc2C)nc1C,-1%,-1%,-1%,26*,7.1µM*,16*,16µM*
COc1ccc(CC(=O)NC2CC(=O)N(c3ccc(C)c(C)c3)C2)cc1OC (stereo not given),x,-9%,x,x,x,x,x
Cc1cc(S(=O)(=O)Nc2cccc(-c3ccc(N4CCOCC4)nn3)c2)c(C)cc1Cl,x,12%,x,x,x,x,x
Cc1ccc(C(=O)n2c(N)nc3ccccc32)cc1,0%,-25%,0%,4,5µM*,-21,33µM*
Cc1cnccc1CN(C)Cc1cn(C)nc1-c1ccc(Oc2ccccc2)cc1,-3%,-5%,-10%,-1,-2%,-29,-9%
COc1cc2ccc(C(C)=NOC(C)=O)cc2cc1OC,2%,4%,x,x,x,x,x
COc1ccc(C(=O)Nc2scc(-c3ccc(Cl)cc3Cl)c2C(N)=O)cc1,-14%,4%,-7%,44*,5%,153*,0%
Cc1ccc(S(=O)(=O)Nc2ccc(O)c(Sc3ncn[nH]3)c2)cc1,-1%,5%,-30%,-3,5%,-10,x
CC(=O)c1sc(Nc2ccccc2)nc1C,u,3%,x,x,x,x,x
COC(=O)c1ccc(/C=N/Nc2nc(-c3ccc(C)cc3)cs2)cc1,-15%,-11%,6%,-2,1%,2,x
Cc1cnccc1CN(C)Cc1cn(C)nc1-c1cccc(Cl)c1,-32%,-9%,0%,-3,8%,-9,0%
CCCS(=O)(=O)N1CC(=O)N(c2cccc(Cl)c2C)C(C)(C(=O)NC2CCCC2)C1 (stereo not given),x,1%[15.4 µM],x,x,x,x,x
COc1ccc(OC)c(/C=C/C(=O)NC2=NCCS2)c1,1%,-2%,-9%,17,0%,33,x
CN(C)c1ccc(N=Nc2nc3ccccc3n2C)cc1,11µM*,14µM*,-10%,-9,4µM*,-13,3.7µM*
